Where “and” joins values, the source holds several entries; their conditions need not be identical. Identical values can stand only once. Where a structure was tested more than once in an assay, its records may differ in their call. Calls of active or inactive are those of the source. The calls were made as follows: active = hit-call score of the fitted dose curve at least 0.9, where 1 is the maximum; inactive = score below 0.9.
Columns and labels:
[1] = read-out: Urokinase-type plasminogen activator receptor (uPAR), PLAUR (gene 5329); test: BSK_4H_uPAR: BioMAP Diversity Plus: 4H Assay for Urokinase-type plasminogen activator receptor (uPAR) Biomarker Activity (AID 2283030); details: primary human endothelial cells (HUVEC); actives raise or lower the signal
In short: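 Chemicals are dosed onto human vascular endothelial primary cells (umbilical vein). After 24 h, uPAR is read by ELISA. Gain or loss of signal is fitted relative to DMSO.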

[2] = read-out: Vascular endothelial growth factor receptor 2 (Homo sapiens) (UniProt P35968); test: BSK_4H_VEGFRII: BioMAP Diversity Plus: 4H Assay for Vascular endothelial growth factor receptor 2 (VEGFR2) Biomarker Activity (AID 2283031); details: primary human endothelial cells (HUVEC); actives raise or lower the signal;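 as to AC50: cell-surface VEGFR2 protein level quantified by ELISA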
In short: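 VEGFRII levels on human vascular endothelial primary cells were determined by ELISA at 24 hours post-dosing, with gain- or loss-of-signal fitted against DMSO controls.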

[3] = read-out: Human Leukocyte Antigen - DR isotype (HLADR), HLA-DRA (gene 3122); test: BSK_BE3C_HLADR: BioMAP Diversity Plus: BE3C Assay for Human Leukocyte Antigen - DR isotype (HLADR) Biomarker Activity (AID 2283032); details: primary human bronchial epithelial cells; actives raise or lower the signal
In short: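 Chemicals are dosed onto BE3C bronchial epithelial cultures of human origin and left 24 h. HLA-DR is then measured by ELISA, and the endpoint is fitted in both directions using DMSO as the activity baseline.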

[4] = read-out: Vascular cell adhesion molecule 1 (VCAM1), VCAM1 (gene 7412); test: BSK_4H_VCAM1: BioMAP Diversity Plus: 4H Assay for Vascular cell adhesion molecule 1 (VCAM1) Biomarker Activity (AID 2283033); details: primary human endothelial cells (HUVEC); actives raise or lower the signal;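 as to outcome: cell-surface VCAM-1 protein measured by ELISA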
In short: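 Chemicals are added to primary human umbilical vein endothelial cells. After 24 h, VCAM-1 levels are measured by ELISA. Values come from bidirectional fitting referenced to DMSO.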

[5] = read-out: Interferon-gamma inducible Protein 10 (IP10), CXCL10 (gene 3627); test: BSK_BE3C_IP10: BioMAP Diversity Plus: BE3C Assay for Interferon-gamma inducible Protein 10 (IP10) Biomarker Activity (AID 2283034); details: primary human bronchial epithelial cells; actives raise or lower the signal
In short: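 IP-10 quantified by ELISA serves as the endpoint. Cells: primary human bronchial epithelium, read 24 h after compound addition. Activity is derived by bidirectional fitting with DMSO as negative control.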

[6] = read-out: Monokine induced gamma interferon (MIG), CXCL9 (gene 4283); test: BSK_BE3C_MIG: BioMAP Diversity Plus: BE3C Assay for Monokine induced gamma interferon (MIG) Biomarker Activity (AID 2283035); details: primary human bronchial epithelial cells; actives raise or lower the signal;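 as to outcome: MIG protein measured by ELISA in BE3C cultures after 24 h of dosing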
In short: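 Dose cells (human primary bronchial epithelial), incubate 24 h, quantify MIG by ELISA, then fit concentration–response in both directions relative to DMSO control.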

[7] = read-out: Plasminogen activator inhibitor-1 (PAI1), SERPINE1 (gene 5054); test: BSK_BE3C_PAI1: BioMAP Diversity Plus: BE3C Assay for Plasminogen activator inhibitor-1 (PAI1) Biomarker Activity (AID 2283037); details: primary human bronchial epithelial cells; actives raise or lower the signal
In short: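 Values derive from bidirectional fitting against DMSO baseline of PAI-1 levels, measured by ELISA in human bronchial epithelial cells 24 h after compound addition.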

[8] = read-out: urokinase plasminogen activator (uPA), PLAU (gene 5328); test: BSK_BE3C_uPA: BioMAP Diversity Plus: BE3C Assay for urokinase plasminogen activator (uPA) Biomarker Activity (AID 2283038); details: primary human bronchial epithelial cells; actives raise or lower the signal;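 as to outcome: uPA protein level quantified by ELISA in cell cultures; uPA read one day after compound addition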
In short: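 Measured by ELISA: uPA from human primary bronchial epithelial cells 24 h after chemical treatment. Values derive from bidirectional curve fitting with DMSO serving as negative control. Total protein by SRB staining in parallel wells flagged overt cytotoxicity.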

[9] = read-out: Urokinase-type plasminogen activator receptor (uPAR), PLAUR (gene 5329); test: BSK_BE3C_uPAR: BioMAP Diversity Plus: BE3C Assay for Urokinase-type plasminogen activator receptor (uPAR) Biomarker Activity (AID 2283039); details: primary human bronchial epithelial cells; actives raise or lower the signal;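 as to outcome: uPAR protein level measured by ELISA on the cells; cells exposed to compound for one day before measurement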
In short: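 Steps: dose human primary bronchial epithelial cells, incubate 24 h, measure uPAR by ELISA, then fit gain- or loss-of-signal response bidirectionally relative to DMSO.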

[10] = read-out: Transforming growth factor beta 1 (TGFb1), TGFB1 (gene 7040); test: BSK_BE3C_TGFb1: BioMAP Diversity Plus: BE3C Assay for Transforming growth factor beta 1 (TGFb1) Biomarker Activity (AID 2283036;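 also: TGF-b1 protein level measured by ELISA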); details: primary human bronchial epithelial cells; actives raise or lower the signal
In short: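 Bronchial epithelial primary cells are treated with test chemical, then TGF-b1 is quantified by ELISA after 24 hours. Values derive from bidirectional fitting against DMSO, with cytotoxicity checked by SRB staining in parallel cultures.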

SMILES | outcome [1] | outcome [2] | outcome [3] | outcome [4] | outcome [5] | outcome [6] | outcome [7] | outcome [8] | outcome [9] | AC50 [1] | AC50 [4] | AC50 [5] | outcome [10] | AC50 [3] | AC50 [8] | AC50 [7] | AC50 [2] | AC50 [6] | AC50 [9]
CCCCCC1=CCCC1=O | inactive | inactive | inactive | inactive | inactive | inactive | inactive | inactive | inactive | – | – | – | – | – | – | – | – | – | –
c1ccc2sc(SSN3CCOCC3)nc2c1 | – | inactive | inactive | – | – | inactive | inactive | inactive | inactive | 6.7 µM (active) | 6.28 µM (active) | 12.3 µM (active) | – | – | – | – | – | – | –
O=C(Cl)c1c(Cl)c(Cl)c(C(=O)Cl)c(Cl)c1Cl | inactive | inactive | inactive | inactive | inactive | inactive | inactive | inactive | inactive | – | – | – | inactive | – | – | – | – | – | –
C[N+](C)(C)CCCNS(=O)(=O)C(F)(F)C(F)(F)C(F)(F)C(F)(F)C(F)(F)C(F)(F)C(F)(F)C(F)(F)F | inactive | inactive | inactive | inactive | – | inactive | inactive | inactive | inactive | – | – | 30 µM (active) and 43.7 µM (active) | – | 54.8 µM (active) | 1.1 µM (active) | – | – | – | –
CCN1CN(CC)CN(CC)C1 | inactive | inactive | inactive | inactive | inactive | inactive | inactive | inactive | inactive | – | – | – | inactive | – | – | – | – | – | –
C1CNCCN1 | inactive | inactive | inactive | inactive | inactive | inactive | inactive | inactive | inactive | – | – | – | – | – | – | – | – | – | –
C=CC(=O)NC(C)(C)C | inactive | inactive | inactive | inactive | inactive | inactive | inactive | inactive | inactive | – | – | – | inactive | – | – | – | – | – | –
O=C(O)C(F)(F)C(F)(F)C(F)(F)C(F)(F)C(=O)O | inactive | inactive | inactive | inactive | inactive | inactive | inactive | inactive | inactive | – | – | – | – | – | – | – | – | – | –
CC1(C)CC(O)CC(C)(C)N1[O] | inactive | inactive | inactive | inactive | inactive | inactive | inactive | inactive | inactive | – | – | – | – | – | – | – | – | – | –
Oc1ccccc1Cc1ccccc1O | inactive | inactive | inactive | inactive | inactive | inactive | inactive | inactive | inactive | – | – | – | – | – | – | 18 µM (active) | – | – | –
C=CC(=O)OCCCCCCOC(=O)C=C | – | – | – | – | – | – | inactive | inactive | – | 20 µM (active) | 20 µM (active) | 26 µM (active) | inactive | 7.89 µM (active) | – | – | 20 µM (active) | 35.7 µM (active) | 11.4 µM (active)
c1ccc2c(c1)[nH]c1ccccc12 | inactive | inactive | inactive | inactive | inactive | inactive | inactive | inactive | inactive | – | – | 20.1 µM (active) | – | – | – | – | – | – | –
CCCC(C)C(=O)OCC (stereo not given) | inactive | inactive | inactive | inactive | inactive | inactive | inactive | inactive | inactive | – | – | – | – | – | – | – | – | – | –
CC(CCC(=O)O)(c1ccc(O)cc1)c1ccc(O)cc1 | inactive | inactive | inactive | inactive | inactive | inactive | inactive | inactive | inactive | – | – | – | – | – | – | – | – | – | –
CCCCCCC=O | inactive | inactive | inactive | inactive | inactive | inactive | inactive | inactive | inactive | – | – | – | – | – | – | – | – | – | –
Nc1cccc(N)n1 | inactive | inactive | inactive | inactive | inactive | inactive | inactive | inactive | inactive | – | – | – | inactive | – | – | – | – | – | –
COc1ccc(C(=O)/C(Br)=C\C(=O)O)cc1 | – | inactive | – | – | – | inactive | inactive | inactive | inactive | 32.5 µM (active) and 32.2 µM (active) | 22.1 µM (active) and 20 µM (active) | 20 µM (active) | – | 26.8 µM (active) and 20 µM (active) | 20 µM (active) | 8.24 µM (active) | 29.8 µM (active) | 28.8 µM (active) | –
CC=C(C)C=CC=C(C)C | inactive | inactive | – | inactive | inactive | inactive | inactive | – | inactive | – | – | – | inactive | 15.9 µM (active) | 0.0546 µM (active) | – | – | – | –
CC=C(C)C(C)=O | inactive | inactive | inactive | inactive | – | inactive | inactive | inactive | inactive | – | – | 20 µM (active) | inactive | – | – | – | – | – | –
CC(C)c1cccc(C(C)C)c1N | inactive | inactive | inactive | – | inactive | inactive | inactive | inactive | inactive | – | 32 µM (active) | – | inactive | – | – | – | – | – | –
O=C1CCCCCCCCCCCN1 | inactive | inactive | inactive | inactive | inactive | inactive | inactive | inactive | inactive | – | – | – | – | – | – | – | – | – | –
CCCCC1C(=O)N(c2ccccc2)N(c2ccccc2)C1=O | inactive | inactive | inactive | inactive | inactive | inactive | inactive | inactive | inactive | – | – | – | inactive | – | – | – | – | – | –
CC/C=C\CCOC(=O)c1ccccc1O | – | – | – | – | inactive | inactive | inactive | inactive | inactive | 21.1 µM (active) | 25.1 µM (active) | – | inactive | 20 µM (active) | – | – | 20 µM (active) | – | –
O=C1CCCCCCCCCCC1 | inactive | inactive | inactive | inactive | inactive | inactive | inactive | inactive | inactive | – | – | – | – | – | – | – | – | – | –
CCOC(=O)C1=NOC(c2ccccc2)(c2ccccc2)C1 | inactive | inactive | inactive | inactive | inactive | inactive | inactive | inactive | inactive | – | – | – | inactive | – | – | – | – | – | –
CCCCCCCCCCCC(=O)N(C)CC(=O)O | – | – | inactive | – | inactive | inactive | inactive | inactive | inactive | 19.5 µM (active) and 13.4 µM (active) | 3.87 µM (active) and 2.41 µM (active) | – | – | – | – | – | 9.25 µM (active) and 120 nM (active) | – | –
CCC1(C)C(=O)N(Cl)C(=O)N1Cl (stereo not given) | inactive | inactive | inactive | inactive | inactive | inactive | inactive | inactive | inactive | – | – | – | – | – | – | – | – | – | –
Cc1ccc([N+](=O)[O-])cc1N | inactive | inactive | inactive | inactive | inactive | inactive | inactive | inactive | inactive | – | – | – | – | – | – | – | – | – | –
CCNc1nc(NC(C)(C)C)nc(OC)n1 | inactive | inactive | inactive | inactive | inactive | inactive | inactive | inactive | inactive | – | – | – | – | – | – | – | – | – | –

Reference: PubChem BioAssay (EPA / NIEHS)
